Source: PubChem (Sanford-Burnham Center for Chemical Genomics)
Rows were chosen to be rich in hits. Some 3% of all compounds tested hit in one or more screens of this group.
SENP8 block-1: human SENP8 protease inhibitors, primary screen, biochemical, fluorescence, Nedd8 protein substrate, uHTS | actives 0.64% (n = 360,000) | recombinant SENP8 | inhibition, % at 20 µM; in the data active means inhibition mostly above about 40%, no sharp cut-off; inactive means mostly below about 27%
PPC-1+TRAIL kill: compounds killing PPC-1 cancer cells with TRAIL present, primary screen, TRAIL potentiator project, ATPLite luminescence, uHTS. cell killing (% activity), % at 4 µM or 5 µM. actives 0.41% (n = 220,000). PPC-1 cells + TRAIL, ATPLite viability luminescence;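 active means cell killing above 50% in the first pass at 4 µM, then a duplicate retest at 5 µM averaging 50% or more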;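 further: plate controls were cells with TRAIL plus DMSO for no effect and medium-only wells lacking cells for full effect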
SENP8 block-2: SENP8 protease inhibitors, primary screen, biochemical, luminescence. inhibition, % at 10 µM. purified SENP8, Z-RLRGG-aminoluciferin cleavage. actives 1.2% (n = 330,000). Sentrin-specific protease 8 (Homo sapiens), Q96LD8. AID 2540, 2010; in the data active means inhibition above about 50%
SENP6 block: SENP6 protease inhibitors, primary screen, biochemical, luminescence, uHTS. Recombinant SENP6 catalytic domain, aminoluciferin luminescence. AID 2599, 2010. Sentrin-specific protease 6 (Homo sapiens), Q9GZR1. actives 1.8% (n = 330,000). inhibition, % at 10 µM;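 active means inhibition above about 50% at the single tested dose, limit read from the data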;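 further: plate controls were DMSO wells with enzyme for no effect and DMSO wells lacking enzyme for full effect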
TRAIL sens C8: viability loss with TRAIL in NB7+C8 cells, primary screen, TRAIL sensitizer project, cell-based, ATPlite luminescence | AID 624354, 2012 | actives 1% (n = 360,000) | inhibition (viability loss, TRAIL sensitization), % at 10 µM;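 active means compounds causing at least 50% loss of cell viability in the single-dose screen, relative to plate controls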
SENP7 block: SENP7 protease inhibitors, primary screen, biochemical, luminescence, uHTS; recombinant SENP7, Z-RLRGG-aminoluciferin luminescence, 40 min; inhibition, % at 5 µM; actives 1.5% (n = 330,000); AID 434973, 2010;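 active means inhibition above about 50% at the single test dose, limit read from the data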;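 further: plate controls were DMSO with enzyme for no effect and no enzyme buffer wells for full effect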
Target sequence (Q9BQF6 706-1050 limits assumed): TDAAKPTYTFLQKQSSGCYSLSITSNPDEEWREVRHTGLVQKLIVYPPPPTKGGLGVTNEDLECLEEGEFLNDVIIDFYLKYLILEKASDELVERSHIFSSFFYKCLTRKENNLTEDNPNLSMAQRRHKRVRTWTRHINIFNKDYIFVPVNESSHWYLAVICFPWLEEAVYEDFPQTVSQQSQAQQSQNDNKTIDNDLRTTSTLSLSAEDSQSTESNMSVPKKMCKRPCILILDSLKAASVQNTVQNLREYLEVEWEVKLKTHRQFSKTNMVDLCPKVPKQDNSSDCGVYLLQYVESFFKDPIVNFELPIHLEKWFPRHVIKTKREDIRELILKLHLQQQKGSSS
SENP8 conf: SENP8 protease inhibitors, retest, confirmation, biochemical, luminescence, single concentration. actives 40% (n = 6,200). shares compounds with SENP7 block. Recombinant SENP8, Z-RLRGG-aminoluciferin luminescence, 60 min. inhibition, % at 12.5 µM;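 active means mean inhibition across replicates above about 50%, limit read from the data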
SENP6 conf: SENP6 protease inhibitors, confirmation, biochemical, luminescence, single concentration; recombinant SENP6, Z-RLRGG-aminoluciferin luminescence; actives 58% (n = 6,200); inhibition, % at 12.5 µM; shares compounds with SENP7 block
SENP7 conf: SENP7 protease inhibitors, retest, confirmation, biochemical, luminescence, single concentration; shares compounds with SENP7 block; inhibition, % at 12.5 µM; recombinant SENP7, Z-RLRGG-aminoluciferin luminescence, 40 min; actives 69% (n = 6,200)
Casp3 select: caspase-3 protease inhibitors, confirmation, selectivity assay for SENP inhibitor project, biochemical, single concentration; actives 60% (n = 6,200); shares compounds with SENP7 block; inhibition, % at 12.5 µM; purified caspase-3, Z-DEVD-aminoluciferin luminescence, 60 min;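 active means mean inhibition above about 50%, limit read from the data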;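 further: plate controls were enzyme with DMSO for no effect and wells without caspase-3 for full effect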
Target sequence (P42574 28-227 limits assumed): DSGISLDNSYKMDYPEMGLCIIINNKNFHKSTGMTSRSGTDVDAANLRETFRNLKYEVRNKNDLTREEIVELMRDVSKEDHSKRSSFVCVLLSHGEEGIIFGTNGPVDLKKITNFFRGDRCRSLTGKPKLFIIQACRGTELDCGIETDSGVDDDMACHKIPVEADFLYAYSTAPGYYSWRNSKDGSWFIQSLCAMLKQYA
SENP luc ctr: interferes with luciferase luminescence in SENP counter-screen; shares compounds with SENP7 block; Pre-incubated SENP8/Z-RLRGG-aminoluciferin, luciferase luminescence interference; AID 488919; inhibition, % at 12.5 µM; actives 39% (n = 6,200);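 active means mean inhibition above about 50% when retested at one dose, limit read from the data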;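 further: plate controls were DMSO wells with completed reaction for no effect and substrate without enzyme for full effect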
The depositor's hits bear a star; . = no result shown.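 How the source made its calls, unless noted: active means mean inhibition above about 50% in the one-dose retest (limit read from the data); inactive means the rest.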

SMILES	SENP8 block-1	PPC-1+TRAIL kill	SENP8 block-2	SENP6 block	TRAIL sens C8	SENP7 block	SENP8 conf	SENP6 conf	SENP7 conf	Casp3 select	SENP luc ctr
COc1ccc2c(c1)N(C)/C(=C/c1cccc[n+]1C)S2	19.4	.	-11.4	-34.6	17.4	-7.9	.	.	.	.	.
O=C(OCc1c(-c2ccccc2)ncc2ccccc12)c1cccs1	9.9	.	-11.0	1.8	-1.2	-15.8	.	.	.	.	.
N#CC1(c2ccc(NC(=O)c3ccccc3F)cc2)CCCC1	16.9	37.3	75.5*	84.3*	44.4	76.5*	79.5*	76.9*	93.0*	74.3*	63.6*
COc1c(Cl)cc(C(=O)Nc2ccccc2C(=O)O)cc1Cl	7.1	11.1	69.3*	76.1*	4.8	5.7	81.4*	79.1*	86.5*	36.2	83.7*
O=C(NC(=S)Nc1ccc(S(=O)(=O)Nc2nccs2)cc1)c1ccc(F)cc1	10.6	14.2	23.2	64.0*	18.7	0.9	36.1	33.0	66.1*	45.1	52.1*
CN1/C(=C/C(=O)c2cccs2)Sc2ccccc21	-284.4	45.6	84.3*	89.9*	56.6*	82.9*	94.5*	94.3*	101.5*	93.9*	91.9*
O=C(Oc1ccc(-c2ccccc2)cc1)N1CCCCC1	-0.3	-6.2	18.5	53.4*	10.9	32.7	-3.6	-5.1	-5.6	-2.4	-4.0
Cc1ccc(O)c(C(=O)c2cnn(-c3ccccc3)c2)c1	20.2	21.6	18.1	52.8*	1.7	39.9	4.3	46.9	20.2	32.1	12.9
Cc1ccc([C@H]2C[C@@H](n3cc(-c4ccc(F)cc4)nn3)[C@H](O)CN2C(=O)C2CCCCC2)cc1	22.4	.	.	.	6.7	.	.	.	.	.	.
O=C(NNC(=O)c1cccs1)c1cccc(F)c1	3.4	.	-3.0	-17.7	12.0	2.9	.	.	.	.	.
O=C(N/N=C/c1ccc([N+](=O)[O-])s1)c1ccncc1	34.2	17.9	11.9	57.5*	29.2	20.8	6.9	44.4	9.7	6.3	-2.9
COc1ccc(Br)cc1CNc1ccc2[nH]c(=O)[nH]c2c1	-60.6	-7.9	-1.4	-14.9	2.1	7.9	.	.	.	.	.
CC(=O)Nc1ccc2c(c1)OCCO2	22.1	13.2	1.7	10.3	-0.8	-0.1	.	.	.	.	.
O=C(O)c1cn(Cc2ccccc2)c2ccc(Cl)cc2c1=O	10.5	.	-3.7	-10.6	-26.0	5.3	.	.	.	.	.
Cc1ccc(NC(CC(=O)c2ccccc2)C(=O)O)cc1Cl (stereo unspecified)	-33.5	11.1	73.7*	-7.9	31.3	65.1*	-11.5	8.1	17.7	35.5	18.8
COc1ccc(OCc2cccc(C(=O)O)c2)cc1	18.7	33.6	96.5*	97.6*	61.9*	99.5*	99.9*	100.9*	103.3*	99.3*	99.2*
NNC(=O)c1cn2ccccc2n1	6.1	27.9	1.3	5.2	-7.0	11.7	.	.	.	.	.
Cn1c2ccccc2c(=O)c2ccc(-c3ccc4c(c3)OCO4)cc21	-460.4	.	57.8*	72.3*	40.7	72.9*	36.6	52.8*	79.2*	54.9*	25.2
COCCn1c(N)c(C(=O)OCc2ccccc2)c2nc3ccccc3nc21	-284.0	13.2	61.5*	73.1*	4.8	45.3	-13.7	8.1	8.5	-5.5	-0.2
O=c1c2ccccc2oc2ccc(C#CC3(O)CCCCC3)cc12	-215.3	.	91.9*	94.4*	86.8*	89.3*	92.2*	93.9*	99.4*	83.4*	67.8*
COc1ccc(NC(=O)NC2(C(=O)N3CCCCC3)CCCCC2)cc1	6.1	.	-1.0	2.1	-3.9	-0.7	.	.	.	.	.
COc1cccc(-c2nc3ccc([N+](=O)[O-])cc3o2)c1	0.3	31.9	42.9	0.1	27.5	94.6*	48.7	55.9*	72.9*	48.9	7.8
O=C(OC1CCc2ccccc2C1=O)c1ccccc1O (stereo unspecified)	-0.1	-4.0	70.0*	82.4*	-10.4	79.7*	81.4*	79.8*	92.2*	67.0*	31.6
O=[N+]([O-])c1ccc(C=NNC(=S)Nc2ccc(F)cc2)cc1	27.9	.	.	.	-3.3	.	.	.	.	.	.
Brc1cccc(-c2nc(-c3ccncc3)no2)c1	4.6	12.8	49.9	70.4*	8.8	71.5*	26.9	54.1*	63.7*	59.3*	26.1
SMILES	SENP8 block-1	PPC-1+TRAIL kill	SENP8 block-2	SENP6 block	TRAIL sens C8	SENP7 block	SENP8 conf	SENP6 conf	SENP7 conf	Casp3 select	SENP luc ctr
O=C(N/N=C/c1ccc(Cl)cc1Cl)c1cccc(F)c1	20.1	8.1	76.6*	88.5*	6.3	88.4*	-5.9	10.3	33.4	32.0	6.9
CSc1nsc(N/N=C/c2ccc3c(c2)OCO3)c1C#N	-255.1	25.3	24.0	45.3	15.7	52.8*	4.3	9.8	16.8	19.7	23.2
CN(CCO)c1cc(N2CCCCC2)c2nonc2c1[N+](=O)[O-]	27.4	5.9	-7.5	16.3	3.8	-7.3	.	.	.	.	.
O=C(O)c1ccc(N/N=C/c2cn(Cc3ccccc3F)c3ccccc23)cc1	-420.6	-11.6	87.9*	84.3*	0.7	46.8	96.1*	95.3*	98.9*	43.9	40.5
N#C/C(=C\c1cccs1)C(=O)Nc1ccccn1	18.2	-6.1	24.3	59.4*	20.2	63.6*	40.4	49.7	83.2*	71.1*	21.6
CC(=O)[C@@H]1[C@@H]2C(=O)N(Cc3ccccc3)C(=O)[C@@H]2C2c3ccccc3C=CN21 (stereo partly specified)	-189.3	2.4	13.6	23.3	-9.3	-1.4	.	.	.	.	.
